Test results from the OligoGym collection.

Key:
Experiment in all cases: pooled miR-30 sensor sort-seq; sequence = guide strand
Conditions in all cases: shRNA
CALB1 = molecular target: CALB1
CADM4 = molecular target: CADM4
CAMK2N1 = molecular target: CAMK2N1
CAPNS2 = molecular target: CAPNS2
CASQ1 = molecular target: CASQ1
CASP8 = molecular target: CASP8
CBL = molecular target: CBL
Also: reference of the scale not given here.

## TTAGATACAGTGTATCACTAGC
CALB1
  sensor-assay potency score (higher = more potent): 0.553

## AAGCTGGAAACGCTCATCCTTC
CADM4
  sensor-assay potency score (higher = more potent): -1.15

## TTCGGTACAGCTTCCCTCCATC
CALB1
  sensor-assay potency score (higher = more potent): -0.593

## ATAACAACCCGCTTGCTCCGGC
CAMK2N1
  sensor-assay potency score (higher = more potent): -0.269

## TATTCTTCTCGCACAGATCCTT
CALB1
  sensor-assay potency score (higher = more potent): 0.132

## TAAATCTGTAATGAGACTGTTA
CALB1
  sensor-assay potency score (higher = more potent): 0.457

## TTCTGCCGTACCGAGCACCAGA
CADM4
  sensor-assay potency score (higher = more potent): -1.21

## TATAAAAGAAAATACAGCCTAC
CALB1
  sensor-assay potency score (higher = more potent): -0.236

## TAAGCTTAGAAATATTTTGTGG
CALB1
  sensor-assay potency score (higher = more potent): -0.267

## ACATATGATCAGAAACACCAGC
CADM4
  sensor-assay potency score (higher = more potent): -1.09

## TTTTGTGTCATCAACAGTCTTG
CALB1
  sensor-assay potency score (higher = more potent): 0.226

## TTTAAGAAGAAAATTCTCCTGC
CALB1
  sensor-assay potency score (higher = more potent): 1.04

## TTATTTTTTAGATACAGTGTAT
CALB1
  sensor-assay potency score (higher = more potent): -0.499

## ATTATTAATATCCAGATCCTGT
CALB1
  sensor-assay potency score (higher = more potent): -0.387

## TTACGGTCCACACGAAACCGTA
CADM4
  sensor-assay potency score (higher = more potent): -1.33

## TATGATCAGAAACACCAGCAGC
CADM4
  sensor-assay potency score (higher = more potent): -1.06

## TCTGTCTGTACTTCCTGTCCTG
CADM4
  sensor-assay potency score (higher = more potent): 0.306

## TCATCTTCAATAACAACCCGCT
CAMK2N1
  sensor-assay potency score (higher = more potent): 0.215

## TTCCCTTGTCACATCAACTTGA
CALB1
  sensor-assay potency score (higher = more potent): 0.335

## TTATTGGACGCCTCGCAAGTGT
CADM4
  sensor-assay potency score (higher = more potent): -0.6

## TGTAATATTATTAATATCCAGA
CALB1
  sensor-assay potency score (higher = more potent): -0.351

## TTCTCTGTCTGTACTTCCTGTC
CADM4
  sensor-assay potency score (higher = more potent): -0.0405

## TCTTGTTCAACTATATTTGTGA
CALB1
  sensor-assay potency score (higher = more potent): 0.29

## TATTTTTCCATCATCTCTTTGC
CALB1
  sensor-assay potency score (higher = more potent): -0.281

## TTGATTGGTAAACTAAATCTGT
CALB1
  sensor-assay potency score (higher = more potent): -0.119

## AAACAGTATAGAAACAAGCTGA
CALB1
  sensor-assay potency score (higher = more potent): -0.0132

## TCTTCAATAACAACCCGCTTGC
CAMK2N1
  sensor-assay potency score (higher = more potent): -0.41

## ATACTGCTTATAAACACACTGC
CAPNS2
  sensor-assay potency score (higher = more potent): -0.451

## TTGACAATCTCCTCTTCGCTAT
CASQ1
  sensor-assay potency score (higher = more potent): -0.427

## TTGAGAGTCTCTAAGAACTCGA
CASQ1
  sensor-assay potency score (higher = more potent): -0.0687

## TATTAATAGATGATCGACCCTC
CASP8
  sensor-assay potency score (higher = more potent): -0.244

## TTTGGGTTCTGACACAACCGCA
CBL
  sensor-assay potency score (higher = more potent): -1.29

## TACAGCTATCAATCTGCTGGTC
CBL
  sensor-assay potency score (higher = more potent): -0.313

## TTGTAATGCTCTGAGTCTTTGC
CASQ1
  sensor-assay potency score (higher = more potent): -1.04

## TACATTAACAAGTGATTGCTGA
CASQ1
  sensor-assay potency score (higher = more potent): 0.512

## TTCTTGAACACATTCTTGTAGT
CASQ1
  sensor-assay potency score (higher = more potent): 0.249
